PubChem BioAssay (NCI)
Compounds without any hit were thinned out: in the full panel of roughly 83,000, 20% have a hit.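 Growth was measured after 48 h exposure to one concentration of compound in 96-well plates. Values under 10 count as active.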 The source made the active and inactive calls.

System: T-47D breast
Assay: NCI-60 one-dose screen, 48 h (100 = growth as untreated, 0 = no growth, -100 = all killed)
Conditions: 10 µM unless noted

| SMILES | growth |
| --- | --- |
| COc1ccc2[nH]c(=O)cc(-n3ncc(C(=O)/C=C/c4cc(OC)c(OC)c(OC)c4)c3C)c2c1 | 5.38% (active) |
| COc1ccccc1NC(=O)c1ccc(NC(=O)CCl)s1 | 40.6% (inactive) |
| Cc1ccc(C(C)C)cc1Oc1cccc(-c2c(-c3ccc(C(F)(F)F)cc3)ncn2C2CCNCC2)n1 | -83.6% (active) |
| O=C(c1ccc(O)cc1)C1[C@H](c2ccc(Cl)cc2)[C@@H](c2ccccc2)NC12C(=O)Nc1ccccc12 (some centres not stated) | 11.7% (inactive) |
| COc1c(B(O)O)cccc1-c1nc2ccc3cn[nH]c3c2c2c1CCCC2 | 70.6% (inactive) |
| COc1ccc(S(=O)(=O)Nc2ccc(-c3ccc4c(c3)NC(=O)/C4=C\c3ccc[nH]3)cc2)cc1OC | -21% (active) |
| Cc1ccc2c(c1)nc(-c1ccccc1)n2CC(=O)N=Nc1c(O)[nH]c2ccc(Cl)cc12 | -79.4% (active) |
| Cc1nn(-c2ccccc2)c2nc(C)n(CC(=O)N/N=C/c3ccccc3O)c(=O)c12 | 16.1% (inactive) |
| Cc1cc(C)c2[nH]c(=O)c(C(c3nnnn3Cc3ccc4c(c3)OCO4)N3CCN(C)CC3)cc2c1 (configuration not stated) | 112% (inactive) |
| FC(F)(F)CN1CCN(CCn2c(C(F)(F)F)cc3c(Cl)ncnc32)CC1 | 59.3% (inactive) |
| O=C1NC(=NC23CC4CC(CC(C4)C2)C3)N/C1=C\c1ccc2ncccc2c1 | 22.5% (inactive) |
| COc1cc2cc(C(=O)N3C[C@@H](CCl)c4c3cc(OC(=O)N(CCC(=O)N3CCN(C)CC3)C3CCCCC3)c3ccccc43)[nH]c2c(OC)c1OC | -43.1% (active) |
